Results from PubChem BioAssay AID1159580 (chemical genetic matrix, 2015).
Among all 5,500 compounds or so, about 2,000 (36%) were called active. Inconclusive results (about 18%) are left out. No stated cut-off is given here; in the data, active means normalized growth mostly below about 0.91 (no sharp cut-off); inconclusive means no clear call, values can overlap the other calls; inactive means mostly above about 0.92. The list shows a part of the results.

Assay: chemical genetic growth profiling, strain panel (AID 1159580);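 further: tested at 20 µM; growth read once vehicle control cultures reached saturation at 30 °C; 1 = growth at the plate median or of vehicle wells; lower values mean less growth of the strain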
Details: growth OD
[1] = S. cerevisiae deletion strains, locus YDL101C, strain DUN1, active compounds read low
[2] = S. cerevisiae deletion strains, locus YHR030C, strain SLT2, active compounds read low

Measured: normalized growth

CC(=O)c1ccc(Sc2ccccn2)c([N+](=O)[O-])c1
inactive: S. cerevisiae deletion strains, locus YAL013W, strain DEP1, active compounds read low 0.996 | S. cerevisiae deletion strains, locus YBR229C, strain ROT2, active compounds read low 1 | S. cerevisiae deletion strains, locus YCL061C, strain MRC1, active compounds read low 1.02 | [1] 1.01 | S. cerevisiae deletion strains, locus YDR150W, strain NUM1, active compounds read low 0.985 | S. cerevisiae deletion strains, locus YEL061C, strain CIN8, active compounds read low 0.974 | S. cerevisiae deletion strains, locus YGR078C, strain PAC10, active compounds read low 0.986 | [2] 0.71 | S. cerevisiae deletion strains, locus YHR087W, strain rtc3, active compounds read low 1.01 | S. cerevisiae deletion strains, locus YJL187C, strain SWE1, active compounds read low 0.98 | S. cerevisiae deletion strains, locus YJR043C, strain POL32, active compounds read low 1.01 | S. cerevisiae deletion strains, locus YJR075W, strain HOC1, active compounds read low 0.973 | S. cerevisiae deletion strains, locus YKL190W, strain CNB1, active compounds read low 0.997 | S. cerevisiae deletion strains, locus YLR039C, strain RIC1, active compounds read low 0.849 | S. cerevisiae deletion strains, locus YLR058C, strain SHM2 (second series), active compounds read low 0.991 | S. cerevisiae deletion strains, locus YLR085C, strain ARP6, active compounds read low 0.835 | S. cerevisiae deletion strains, locus YLR262C, strain YPT6, active compounds read low 0.822 | S. cerevisiae deletion strains, locus YML094W, strain GIM5, active compounds read low 0.983 | S. cerevisiae deletion strains, locus YMR219W, strain ESC1, active compounds read low 0.983 | S. cerevisiae deletion strains, locus YMR263W, strain SAP30, active compounds read low 0.993 | S. cerevisiae deletion strains, locus YMR307W, strain GAS1, active compounds read low 1.04 | S. cerevisiae deletion strains, locus YNL128W, strain TEP1, active compounds read low 0.967 | S. cerevisiae deletion strains, locus YNL153C, strain GIM3, active compounds read low 0.98 | S. cerevisiae deletion strains, locus YNL298W, strain CLA4 (second series), active compounds read low 0.934 | S. cerevisiae deletion strains, locus YNL322C, strain KRE1, active compounds read low 0.966 | S. cerevisiae deletion strains, locus YNR030W, strain Alg12, active compounds read low 0.99 | S. cerevisiae deletion strains, locus YOL006C, strain TOP1, active compounds read low 0.747 | S. cerevisiae deletion strains, locus YPL055C, strain LGE1, active compounds read low 0.976 | S. cerevisiae deletion strains, locus YPL241C, strain CIN2, active compounds read low 1.01 | S. cerevisiae deletion strains, locus YPR135W, strain CTF4, active compounds read low 0.927 | S. cerevisiae strains, strain wild type, active compounds read low 0.984

O=[N+]([O-])c1ccc(Sc2ccccc2)cc1O
inactive: S. cerevisiae deletion strains, locus YAR019C, strain CDC15, active compounds read low 0.915 | S. cerevisiae deletion strains, locus YBL105C, strain PKC1, active compounds read low 0.925 | S. cerevisiae deletion strains, locus YBR135W, strain CKS1, active compounds read low 0.927 | S. cerevisiae deletion strains, locus YBR136W, strain MEC1, active compounds read low 0.924 | S. cerevisiae deletion strains, locus YBR160W, strain CDC28, active compounds read low 0.929 | S. cerevisiae deletion strains, locus YDL017W, strain CDC7, active compounds read low 0.929 | S. cerevisiae deletion strains, locus YDL028C, strain MPS1, active compounds read low 0.931 | [1] 0.914 | S. cerevisiae deletion strains, locus YDL108W, strain KIN28, active compounds read low 0.927 | S. cerevisiae deletion strains, locus YDL132W, strain cdc53, active compounds read low 0.909 | S. cerevisiae deletion strains, locus YDL214C, strain PRR2, active compounds read low 0.823 | S. cerevisiae deletion strains, locus YDR052C, strain DBF4, active compounds read low 0.943 | S. cerevisiae deletion strains, locus YDR054C, strain cdc34, active compounds read low 0.899 | S. cerevisiae deletion strains, locus YDR226W, strain ADK1, active compounds read low 0.958 | S. cerevisiae deletion strains, locus YDR477W, strain SNF1, active compounds read low 0.844 | S. cerevisiae deletion strains, locus YER123W, strain YCK3, active compounds read low 0.78 | S. cerevisiae deletion strains, locus YER133W, strain GLC7, active compounds read low 0.831 | S. cerevisiae deletion strains, locus YFL009W, strain cdc4, active compounds read low 0.91 | S. cerevisiae deletion strains, locus YFL029C, strain CAK1, active compounds read low 0.928 | S. cerevisiae deletion strains, locus YFR003C, strain YPI1, active compounds read low 0.928 | S. cerevisiae deletion strains, locus YFR019W, strain FAB1, active compounds read low 0.895 | S. cerevisiae deletion strains, locus YFR028C, strain CDC14, active compounds read low 0.959 | S. cerevisiae deletion strains, locus YGR040W, strain KSS1, active compounds read low 0.84 | S. cerevisiae deletion strains, locus YGR052W, strain FMP48, active compounds read low 0.817 | S. cerevisiae deletion strains, locus YGR092W, strain DBF2, active compounds read low 0.709 | [2] 0.904 | S. cerevisiae deletion strains, locus YHR079C, strain IRE1, active compounds read low 0.812 | S. cerevisiae deletion strains, locus YHR082C, strain KSP1, active compounds read low 0.838 | S. cerevisiae deletion strains, locus YHR205W, strain SCH9, active compounds read low 0.864 | S. cerevisiae deletion strains, locus YIL147C, strain SLN1, active compounds read low 0.923 | S. cerevisiae deletion strains, locus YJL095W, strain BCK1, active compounds read low 0.806 | S. cerevisiae deletion strains, locus YJL128C, strain PBS2, active compounds read low 0.843 | S. cerevisiae deletion strains, locus YJL157C, strain FAR1, active compounds read low 0.796 | S. cerevisiae deletion strains, locus YJR016C, strain ILV3, active compounds read low 0.913 | S. cerevisiae deletion strains, locus YJR066W, strain TOR1 (second series), active compounds read low 0.834 | S. cerevisiae deletion strains, locus YJR066W, strain TOR1, active compounds read low 0.827 | S. cerevisiae deletion strains, locus YKL048C, strain ELM1, active compounds read low 0.878 | S. cerevisiae deletion strains, locus YKL067W, strain YNK1, active compounds read low 0.821 | S. cerevisiae deletion strains, locus YKL101W, strain HSL1, active compounds read low 0.862 | S. cerevisiae deletion strains, locus YKL193C, strain SDS22, active compounds read low 0.921 | S. cerevisiae deletion strains, locus YKL203C, strain TOR2, active compounds read low 0.871 | S. cerevisiae deletion strains, locus YLR133W, strain CKI1, active compounds read low 0.85 | S. cerevisiae deletion strains, locus YLR403W, strain SFP1, active compounds read low 0.8 | S. cerevisiae deletion strains, locus YML070W, strain DAK1, active compounds read low 0.824 | S. cerevisiae deletion strains, locus YMR001C, strain CDC5, active compounds read low 0.919 | S. cerevisiae deletion strains, locus YMR205C, strain PFK2 (second series), active compounds read low 0.824 | S. cerevisiae deletion strains, locus YMR277W, strain FCP1, active compounds read low 0.917 | S. cerevisiae deletion strains, locus YNL006W, strain LST8, active compounds read low 0.925 | S. cerevisiae deletion strains, locus YNL020C, strain ARK1, active compounds read low 0.837 | S. cerevisiae deletion strains, locus YNL161W, strain CBK1, active compounds read low 0.922 | S. cerevisiae deletion strains, locus YNL183C, strain NPR1, active compounds read low 0.828 | S. cerevisiae deletion strains, locus YNL207W, strain RIO2, active compounds read low 0.912 | S. cerevisiae deletion strains, locus YNL222W, strain SSU72, active compounds read low 0.924 | S. cerevisiae deletion strains, locus YNL307C, strain MCK1 (second series), active compounds read low 0.836 | S. cerevisiae deletion strains, locus YOL078W, strain AVO1, active compounds read low 0.903 | S. cerevisiae deletion strains, locus YOL136C, strain PFK27, active compounds read low 0.816 | S. cerevisiae deletion strains, locus YOR061W, strain CKA2, active compounds read low 0.817 | S. cerevisiae deletion strains, locus YOR119C, strain RIO1, active compounds read low 0.892 | S. cerevisiae deletion strains, locus YOR231W, strain MKK1, active compounds read low 0.806 | S. cerevisiae deletion strains, locus YOR329C, strain SCD5, active compounds read low 0.92 | S. cerevisiae deletion strains, locus YPL031C, strain PHO85, active compounds read low 0.807 | S. cerevisiae deletion strains, locus YPL153C, strain RAD53, active compounds read low 0.828 | S. cerevisiae deletion strains, locus YPL204W, strain HRR25, active compounds read low 0.798 | S. cerevisiae deletion strains, locus YPL209C, strain IPL1, active compounds read low 0.923 | S. cerevisiae deletion strains, locus YPL256C, strain CLN2, active compounds read low 0.895 | S. cerevisiae deletion strains, locus YPR025C, strain CCL1, active compounds read low 0.924 | S. cerevisiae deletion strains, locus YPR111W, strain DBF20, active compounds read low 0.89 | S. cerevisiae deletion strains, strain NNK1, active compounds read low 0.892 | S. cerevisiae deletion strains, strain TSCII, active compounds read low 0.906
active: S. cerevisiae deletion strains, locus YLR113W, strain HOG1, active compounds read low 0.736 | S. cerevisiae deletion strains, locus YPR106W, strain ISR1, active compounds read low 0.875
